For assay [1], the target named is Peroxisome proliferator-activated receptor gamma (Homo sapiens) (UniProt P37231). In words: qHTS assay to identify small molecule antagonists of the peroxisome proliferator-activated receptor gamma (PPARg) signaling pathway (AID 743191; calls by dose curve; further: series mostly up to about 63 µM; nearly all actives have a fitted effect of over 30% in size). An outline of the steps: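 Beta-lactamase reporter under UAS control in HEK293H PPARg-bla cells; compound treatment 17 h at 37C. Read-out: fluorescence intensity after 1 h room-temperature incubation with LiveBLAzer B/G FRET substrate.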
Peroxisome proliferator-activated receptor gamma (Homo sapiens), sequence (P37231 whole entry, looked up): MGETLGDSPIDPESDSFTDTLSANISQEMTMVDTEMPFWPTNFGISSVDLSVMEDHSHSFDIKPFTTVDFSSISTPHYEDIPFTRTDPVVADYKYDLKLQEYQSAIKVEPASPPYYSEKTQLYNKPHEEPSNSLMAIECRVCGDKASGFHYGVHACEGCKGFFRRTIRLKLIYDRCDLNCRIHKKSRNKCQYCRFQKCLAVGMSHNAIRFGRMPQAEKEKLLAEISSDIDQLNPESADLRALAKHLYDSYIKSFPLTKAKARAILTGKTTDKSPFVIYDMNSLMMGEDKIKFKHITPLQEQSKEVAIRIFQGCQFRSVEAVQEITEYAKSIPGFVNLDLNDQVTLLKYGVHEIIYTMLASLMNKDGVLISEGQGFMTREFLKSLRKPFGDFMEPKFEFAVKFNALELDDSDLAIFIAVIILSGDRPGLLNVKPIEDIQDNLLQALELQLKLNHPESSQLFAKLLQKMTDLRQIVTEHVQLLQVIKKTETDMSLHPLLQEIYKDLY
(In qHTS, concentration-response curves come from the screen itself.)

The nature of assay [2]: qHTS assay for small molecule agonists of the antioxidant response element (ARE) signaling pathway - cell viability counter screen (AID 743203; calls by dose curve; further: nearly all actives have a fitted effect of over 55% in size). Put shortly:
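CellSensor ARE-bla HepG2 cells, 2,000 per well, rested 5 hrs at 37C/5% CO2, then exposed to compound in DMSO for 16 hrs; viability read as CellTiter-Glo luminescence after 30 min at room temperature, in the reporter wells.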

The nature of assay [3]: qHTS assay for small molecule activators of the heat shock response signaling pathway - cell viability counter screen (AID 743209). Further: nearly all actives have a fitted effect of over 50% in size. Put shortly: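 CellSensor HSE-bla HeLa cells, plated overnight at 37 C/5% CO2, were exposed to compounds in DMSO for 5 h at 37 C. Viability was then read in the same wells by CellTiter-Glo luminescence after 30 min at room temperature.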
A short description of assay [4]: qHTS assay for small molecule activators of the heat shock response signaling pathway (AID 743210; active means well fitted activation curve with a large enough effect in the signal ratio in the repeat runs, with a control signal flat, not every such curve was filed as active; the % refers to the signal ratio;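 further: HeLa cells with beta-lactamase reporter driven by heat shock elements; series mostly up to about 63 µM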). An outline of the steps: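 In HSE-bla HeLa cells, 5 h compound incubation (37 C) precedes addition of LiveBLAzer B/G substrate; after 2.5 h at room temperature, fluorescence intensity indicates reporter induction.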
Assay [5] in a line: qHTS assay to identify small molecule agonists of the peroxisome proliferator-activated receptor delta (PPARd) signaling pathway - cell viability counter screen (AID 743211). Further: nearly all actives have a fitted effect of over 55% in size. Put shortly: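 Viability was measured as CellTiter-Glo luminescence (30 min, room temperature) in the same wells as the beta-lactamase readout. GeneBLAzer PPARd UAS-bla HEK293H cells received compound after 5 h plating and were incubated 17 h at 37 C.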

The target in assay [6] is Peroxisome proliferator-activated receptor delta (Homo sapiens) (UniProt Q03181). The experiment in a line: qHTS assay to identify small molecule agonists of the peroxisome proliferator-activated receptor delta (PPARd) signaling pathway (AID 743212; calls by dose curve). An outline of the steps: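 HEK293H UAS-bla reporter cells, human PPARd system; compounds delivered in DMSO after 5 h plating, then at 37 C. Beta-lactamase FRET read, 2 h RT substrate step.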
Peroxisome proliferator-activated receptor delta (Homo sapiens), sequence (Q03181 whole entry, looked up): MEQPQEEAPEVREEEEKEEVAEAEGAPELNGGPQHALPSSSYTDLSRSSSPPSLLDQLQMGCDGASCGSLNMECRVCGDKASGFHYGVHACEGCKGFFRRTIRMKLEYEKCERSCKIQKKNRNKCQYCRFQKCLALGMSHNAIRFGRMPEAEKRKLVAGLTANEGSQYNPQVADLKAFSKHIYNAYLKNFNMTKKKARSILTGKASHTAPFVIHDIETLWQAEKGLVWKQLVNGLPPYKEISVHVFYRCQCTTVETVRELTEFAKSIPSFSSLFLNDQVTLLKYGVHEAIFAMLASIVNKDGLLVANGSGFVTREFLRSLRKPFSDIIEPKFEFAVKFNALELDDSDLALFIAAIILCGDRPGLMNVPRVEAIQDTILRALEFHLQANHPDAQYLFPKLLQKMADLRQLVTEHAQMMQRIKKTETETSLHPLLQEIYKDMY

Assay [7] is described as follows: qHTS assay to identify small molecule antagonists of the peroxisome proliferator-activated receptor delta (PPARd) signaling pathway - cell viability counter screen (AID 743213). Further: nearly all actives have a fitted effect of over 50% in size. Put shortly: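 HEK293H cells with the PPARd UAS-bla reporter, co-treated 17 h at 37 C with compounds and L165041 (300 nM final), were lysed with CellTiter-Glo. Luminescence indicated viable cell content.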

For assay [8], the target named is Peroxisome proliferator-activated receptor delta (Homo sapiens) (UniProt Q03181). In words: qHTS assay to identify small molecule antagonists of the peroxisome proliferator-activated receptor delta (PPARd) signaling pathway (AID 743215; active means well fitted inhibition curve with a large enough effect in the signal ratio in the repeat runs, not every such curve was filed as active; the % refers to the signal ratio;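 further: cells stimulated with agonist L165041 at 300 nM final during compound exposure; series mostly up to about 62 µM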). An outline of the steps:
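PPARd UAS-bla HEK293H cells were pre-incubated 5 h at 37 C, then given test compounds in DMSO plus agonist L165041 (300 nM final). After 17 h at 37 C, beta-lactamase FRET substrate was added; fluorescence read after 2 h at room temperature.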

Assay [9] in a line: qHTS assay to identify small molecule agonists of the farnesoid-X-receptor (FXR) signaling pathway - cell viability counter screen (AID 743218). Further: nearly all actives have a fitted effect of over 45% in size. An outline of the steps: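 FXR-UAS-bla HEK 293T cells, plated 5 h at 37 C, were exposed to compounds for 16 h at 37 C. CellTiter-Glo was then added to the same wells as the bla readout; luminescence read after 30 min at room temperature.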

Assay [10] is described as follows: qHTS assay to identify small molecule antagonists of the farnesoid-X-receptor (FXR) signaling pathway - cell viability counter screen (AID 743221; active means well fitted cell-killing curve with a large enough effect in the repeat runs, not every such curve was filed as active; further: nearly all actives have a fitted effect of over 50% in size). An outline of the steps:
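Cytotoxicity counter screen run in the FXR-bla reporter wells: HEK 293T cells exposed to compound with 50 uM (final) chenodeoxycholic acid for 16 h, 37 C, then viability measured by CellTiter-Glo luminescence after 30 min, room temperature.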

Assay [11] can be described thus: qHTS assay to identify small molecule agonists of the vitamin D receptor (VDR) signaling pathway - cell viability counter screen (AID 743224). Further: nearly all actives have a fitted effect of over 50% in size. Further: potency means the concentration at half of the fitted maximal effect. An outline of the steps: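 VDR-bla cells were preincubated 4 h at 37C/5% CO2, then exposed to compounds for 16 h. After the 2 h room-temperature bla FRET read, CellTiter-Glo was added to the same wells and luminescence read after 30 min.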

Assay [12] in a line: qHTS assay to identify small molecule that activate the aryl hydrocarbon receptor (AhR) signaling pathway - cell viability counter screen (AID 743086).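 Further: HepG2 liver cells carrying the AhR DRE luciferase reporter; series mostly up to about 70 µM; nearly all actives have a fitted effect of over 45% in size.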 Put shortly:
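Cytotoxicity counter screen: CellTiter-Fluor signal (30 min, 37 C) in 4000 HepG2 cells/well carrying the DRE-luciferase reporter, following 24 h compound exposure at 37 C.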

In assay [13] the target is Peroxisome proliferator-activated receptor gamma (Homo sapiens) (UniProt P37231). The experiment in a line: qHTS assay to identify small molecule agonists of the peroxisome proliferator-activated receptor gamma (PPARg) signaling pathway (AID 743094; active means well fitted activation curve with a large enough effect in the signal ratio in the repeat runs, not every such curve was filed as active; the % refers to the signal ratio). An outline of the steps: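 GeneBLAzer PPARg UAS-bla HEK293H cells carrying a stably integrated beta-lactamase reporter were pre-incubated 5 h at 37C, then exposed to compounds in DMSO for 17 h at 37C; LiveBLAzer B/G FRET substrate was added for 1 h at room temperature and fluorescence read.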

Assay [14] is described as follows: qHTS assay to identify small molecule antagonists of the peroxisome proliferator-activated receptor gamma (PPARg) signaling pathway - cell viability counter screen (AID 743194). Further: nearly all actives have a fitted effect of over 55% in size. The following applies: Potency: co-treated with 50 nM rosiglitazone. Put shortly:
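Viability was measured as CellTiter-Glo luminescence in GeneBLAzer PPARg UAS-bla HEK293H cells. These cells had been exposed 17 h at 37 C to compounds together with rosiglitazone at 50 nM final, with the beta-lactamase readout taken in the same wells.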

The target of assay [15] is Bile acid receptor (Homo sapiens) (UniProt Q96RI1). In words: qHTS assay to identify small molecule antagonists of the farnesoid-X-receptor (FXR) signaling pathway (AID 743217; active means well fitted inhibition curve with a large enough effect in the signal ratio in the repeat runs, not every such curve was filed as active; the % refers to the signal ratio). Put shortly:
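FXR-UAS-bla HEK 293T cells pre-incubated 5 h at 37 °C, then exposed to compounds with chenodeoxycholic acid (50 uM final) for 16 h at 37 °C. Beta-lactamase reporter read by LiveBLAzer B/G FRET substrate fluorescence after 2 h at room temperature.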

The target is the same in assay [16]. The experiment in a line: qHTS assay to identify small molecule agonists of the farnesoid-X-receptor (FXR) signaling pathway (AID 743220; active means well fitted activation curve with a large enough effect in the signal ratio in the repeat runs, not every such curve was filed as active; the % refers to the signal ratio). Put shortly: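 Beta-lactamase reporter under UAS control in GeneBLAzer FXR HEK 293T cells (5000/well) measured with LiveBLAzer FRET substrate after 2 h at room temperature. Compound exposure lasted 16 h at 37C.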
Assay [17] has as its target Vitamin D3 receptor (Homo sapiens) (UniProt P11473). In words: qHTS assay to identify small molecule agonists of the vitamin D receptor (VDR) signaling pathway (AID 743222; calls by dose curve). Put shortly: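 VDR-bla cells were plated 4 h at 37C/5% CO2, then exposed to compounds in DMSO for 16 h. After LiveBLAzer B/G FRET substrate addition and 2 h at room temperature, beta-lactamase reporter fluorescence was read.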

Assay [18] shares this target. The experiment in a line: qHTS assay to identify small molecule antagonists of the vitamin D receptor (VDR) signaling pathway (AID 743223; active means well fitted inhibition curve with a large enough effect in the signal ratio in the repeat runs, not every such curve was filed as active; the % refers to the signal ratio). An outline of the steps:
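Antagonist mode: compound added to VDR-bla cells alongside agonist 1alpha,25-dihydroxyvitamin D3 (3 nM final), incubation 16 h at 37C. Read-out is LiveBLAzer FRET fluorescence, 2 h at room temperature.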

Each structure is given as a SMILES string. Results filed as inconclusive are left out. Active and inactive are the calls of the source. Unless noted, the call rests on the fitted dose curve; in most records, active means well fitted curve in the direction sought with a large enough effect in the repeat runs; inconclusive means weak or mixed curves; inactive means no such curve, though single readings can be large; an effect the other way counts as inactive or inconclusive.

Bile acid receptor (Homo sapiens), sequence (Q96RI1 whole entry, looked up): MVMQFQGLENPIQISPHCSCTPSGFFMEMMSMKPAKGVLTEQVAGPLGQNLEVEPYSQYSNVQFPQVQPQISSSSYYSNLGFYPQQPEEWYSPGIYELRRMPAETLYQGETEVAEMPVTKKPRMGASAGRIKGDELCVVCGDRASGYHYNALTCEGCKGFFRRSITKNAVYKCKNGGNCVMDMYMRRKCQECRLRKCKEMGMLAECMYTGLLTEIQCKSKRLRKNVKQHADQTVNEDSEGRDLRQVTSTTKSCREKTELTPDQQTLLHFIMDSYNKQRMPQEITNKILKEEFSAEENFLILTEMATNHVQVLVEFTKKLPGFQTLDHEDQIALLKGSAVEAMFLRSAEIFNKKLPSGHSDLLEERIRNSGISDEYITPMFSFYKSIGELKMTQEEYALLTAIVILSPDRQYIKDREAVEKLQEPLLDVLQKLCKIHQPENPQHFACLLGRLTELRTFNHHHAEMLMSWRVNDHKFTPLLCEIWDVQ
Vitamin D3 receptor (Homo sapiens), sequence (P11473 whole entry, looked up): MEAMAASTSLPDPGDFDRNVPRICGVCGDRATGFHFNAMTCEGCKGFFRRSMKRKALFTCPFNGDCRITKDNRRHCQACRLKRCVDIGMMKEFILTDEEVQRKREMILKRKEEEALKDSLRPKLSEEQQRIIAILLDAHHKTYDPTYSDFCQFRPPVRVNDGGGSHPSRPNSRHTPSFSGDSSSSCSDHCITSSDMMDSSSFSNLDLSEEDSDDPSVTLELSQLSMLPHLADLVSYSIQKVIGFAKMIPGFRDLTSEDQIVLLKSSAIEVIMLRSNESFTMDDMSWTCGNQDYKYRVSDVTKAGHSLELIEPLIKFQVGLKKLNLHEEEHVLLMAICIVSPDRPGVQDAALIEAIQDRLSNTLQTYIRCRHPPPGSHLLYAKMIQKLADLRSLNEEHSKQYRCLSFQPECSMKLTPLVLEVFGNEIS

On to `Clc1ccccc1N1CCNCC1`, for which the Potency result in assay [1], in assay [2], in assay [3], in assay [5], in assay [9] and in assay [11] was “inactive” throughout. Further, the call in [4], in [6], in [7], in assay [8] and in [10] was inactive.
On to `OC(c1ccc(F)cc1)(c1cncnc1)c1ccccc1Cl` (stereo not given), for which the molecule was called inactive in assay [12], in assay [4], in assay [6], in [7], in assay [8] and in [10]. The Potency entry in assay [2], in [3], in assay [5], in assay [9] and in assay [11] was “inactive” each time.
Consider `C=C(C)[C@@H]1CC=C(C=O)CC1`, for which the result in assay [13], in [4], in [6], in assay [7], in assay [16] and in assay [10] was inactive. In addition, in [17], the outcome was inactive. In addition, the Potency entry in assay [14], in assay [2], in assay [3], in assay [5], in [15] and in assay [11] was “inactive” each time.
Take `CCCCC(=O)Cl`: the call in assay [12], in assay [4], in assay [6], in assay [7], in assay [16] and in assay [10] was inactive. The molecule was classed as inactive in assay [17]. The Potency result in assay [3], in assay [5], in [15], in assay [9] and in assay [11] was “inactive” throughout.
For the molecule `Fc1ccc(C2(Cn3cncn3)OC2c2ccccc2Cl)cc1` (stereo not given), the Potency result in assay [14], in [2], in assay [3], in assay [5], in [15] and in [9] was “inactive” each time. For the same molecule, the result in assay [4], in assay [7], in assay [10] and in assay [17] was inactive.
`CC1=C(C(=O)O)N2C(=O)[C@@H](N)[C@H]2SC1`: the Potency result in assay [1], in [14], in assay [2], in [3], in assay [5] and in assay [9] was “inactive” in each case. Besides, the Potency entry in assay [11] is “inactive”. The molecule was classed as inactive in assay [4], in [6], in assay [7], in assay [8], in [10] and in assay [18].
Consider `COc1cccc(C(=O)NN(C(=O)c2cc(C)cc(C)c2)C(C)(C)C)c1C`, for which the Potency entry in [1], in assay [14], in assay [3], in assay [5] and in [11] was “inactive” in each case. Besides, the outcome in [4], in [6], in assay [8], in assay [10], in assay [17] and in assay [18] was inactive.
Consider `Fc1cc(Br)ccc1CBr`, for which the Potency result in assay [1], in [3], in assay [5], in assay [15] and in [11] was “inactive” each time. Moreover, the result in [4], in [7], in assay [8], in assay [16], in assay [10] and in [17] was inactive. Further, the molecule was classed as inactive in assay [18].
For `c1cc[c]([Hg][c]2ccccc2)cc1`, the molecule was classed as inactive in [13], in [4], in assay [7], in assay [10] and in assay [17]. Further, the Potency entry in assay [3] was “inactive”. The Potency in assay [11] is 49 µM (active).

Values taken from PubChem BioAssay (Tox21).
